Data on 29 compounds can be found in PubChem BioAssay.

Structures are written as SMILES.

One assay deals with Follistatin (Homo sapiens) (UniProt P19883). The assay can be described thus: FST protein binding to printed compounds – biochemical, small-molecule microarray, 635/667 nm fluorescence, primary screen (AID 1132). The settings on record: 635 nm fluorescence, higher = more signal.
Follistatin (Homo sapiens), sequence (P19883 whole entry, looked up): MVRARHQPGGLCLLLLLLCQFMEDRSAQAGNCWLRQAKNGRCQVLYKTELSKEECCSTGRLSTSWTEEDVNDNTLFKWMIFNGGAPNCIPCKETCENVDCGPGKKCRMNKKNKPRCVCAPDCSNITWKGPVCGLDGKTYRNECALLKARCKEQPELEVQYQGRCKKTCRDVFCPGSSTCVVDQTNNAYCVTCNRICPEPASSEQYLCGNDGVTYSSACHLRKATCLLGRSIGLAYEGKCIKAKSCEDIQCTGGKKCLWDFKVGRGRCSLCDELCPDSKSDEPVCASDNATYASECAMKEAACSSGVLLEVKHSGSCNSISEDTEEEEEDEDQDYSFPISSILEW
`CCCC[C@H]1OB(O)C[C@H]2C1=C(COc1ccccc1)C[C@H]1C(=O)N(C)C(=O)[C@H]12` yielded a composite z-score of 1.24.

In turn, `O=C1O[C@H](c2ccccc2)[C@H](c2ccccc2)N2[C@H]1[C@@H](C(=O)N1CCN(c3ncccn3)CC1)[C@]1(C(=O)Nc3ccc(C#CC4=CCCCC4)cc31)[C@H]2c1ccc(O)cc1` yielded a composite z-score of 0.792.

In turn, `C#CCN(CC=C(C)C)[C@H](CO)c1ccccc1` returned a composite z-score of 0.391.

Take `Cc1ccc(S[C@]2(C(=O)NCCN3CCOCC3)CC(=O)N(Cc3ccccc3Cl)[C@@H]2c2ccc(CO)cc2)cc1`: the composite z-score amounted to 0.157.

`O=C1NC(=O)C2C1C=CC(C(O)Cc1ccccc1)N2Nc1ccc(Cl)cc1Cl` (centres undefined) displayed a composite z-score of 0.178.

In turn, `C=CCOC(=O)[C@@H]1[C@H]2C(=O)O[C@H](c3ccccc3)[C@H](c3ccccc3)N2[C@H](c2ccc(OCCOC(=O)[C@@H]3C[C@@H]4C(=O)N5CCC[C@H]5C(=O)N4[C@@H]3c3ccc(O)cc3)cc2)[C@@]12C(=O)Nc1ccc(I)cc12` yielded a composite z-score of 1.29.

The next assay deals with Fibroblast growth factor 2 (Homo sapiens) (UniProt P09038). The assay can be described thus: basic fibroblast growth factor binding to printed compounds – biochemical, small-molecule microarray, 635/667 nm fluorescence, primary screen (AID 1133). The settings on record: FGF2, fluorescence 635/667, higher = more signal.
Fibroblast growth factor 2 (Homo sapiens), sequence (P09038 whole entry, looked up): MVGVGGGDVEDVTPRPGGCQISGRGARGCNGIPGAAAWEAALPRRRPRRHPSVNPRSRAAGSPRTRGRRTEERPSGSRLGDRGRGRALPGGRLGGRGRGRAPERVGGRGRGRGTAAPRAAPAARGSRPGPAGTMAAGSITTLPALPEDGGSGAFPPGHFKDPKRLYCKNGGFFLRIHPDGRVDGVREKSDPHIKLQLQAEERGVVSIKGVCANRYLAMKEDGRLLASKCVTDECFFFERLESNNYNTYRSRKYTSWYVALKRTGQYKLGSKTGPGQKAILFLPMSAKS
In turn, `C=C(C)C1C(=C)CN([C@H](CO)c2ccccc2)C1=O` (some centres undefined) had a composite z-score of -0.158.

The compound `COc1ccc(C(O)C2C=CC3C(=O)N(c4ccccc4)C(=O)C3N2Nc2ccccc2F)cc1OCc1ccccc1` (centres undefined) had a composite z-score of -0.179.

`COCCCNC(=O)[C@@]1(Cc2ccccc2)N=C(c2ccc(OCCCO)cc2)O[C@H]1c1ccccc1`: the composite z-score was determined as 0.706.

As for `CC(C)C(CO)N1C(=O)[C@@H]2[C@H]3C(=O)OCC=C[C@H]3OC23C=CCN(C(C)C)C(=O)[C@@H]13` (some centres undefined), the composite z-score is -0.501.

In turn, `[N-]=[N+]=Nc1ccccc1[C@H]1OC(c2ccc(OCCCO)cc2)=N[C@@]1(Cc1ccccc1)C(=O)O` registered a composite z-score of 0.284.

As for `Cc1ccc(S[C@]2(C(=O)NC(C)C)CC(=O)N(Cc3ccccc3Cl)[C@@H]2c2ccc(CO)cc2I)cc1`, the composite z-score was -0.934.

As for `CN(C)CCCCCCNC(=O)[C@@H]1C[C@@H]2C(=O)N[C@@H](CCCCN)C(=O)N2[C@@H]1c1cccc(OCCO)c1`, the composite z-score was found to be 1.59.

`CC(C)(C)OC(=O)CC[C@]12N=C(c3ccc(OCCCO)cc3)O[C@H]1c1ccccc1N(CCS(=O)(=O)c1ccccc1)C2=O` returned a composite z-score of 0.596.

Take `COCCn1c(C(=O)N2CCCC2)cc2c1C[C@H]1CN(C(=O)c3ccccc3)[C@@](Cc3ccc(F)cc3)(C(=O)OC)[C@@H]21`: the composite z-score was -0.703.

Turning to `CC1CC/C=C\[C@H]2OC34C=CCN(C(C)(C)C)C(=O)[C@H]3N(CCCCCCO)C(=O)[C@@H]4C2C(=O)O1` (some centres undefined), the composite z-score is -0.635.

In the case of `COCCOC(=O)N1C(=O)[C@@]2(c3cc(C#Cc4ccc(OC)cc4)ccc31)[C@H](C(N)=O)[C@H]1C(=O)O[C@H](c3ccccc3)[C@H](c3ccccc3)N1[C@@H]2c1ccccc1OCCO`, the composite z-score was found to be 1.42.

With `O=C1OCCC/C=C\[C@H]2OC34C=CCN(c5ccc6ccccc6c5)C(=O)[C@H]3N(CCCCCCO)C(=O)[C@@H]4C12` (some centres undefined), the composite z-score is -0.943.

In turn, `COc1ccc([C@H]2C[C@H]3C(Br)=C[C@@H]2C(=O)[C@]32CO2)cc1` showed a composite z-score of 0.194.

`COCCOC(=O)N1C(=O)[C@@]2(c3cc(C#CCCO)ccc31)[C@H](c1ccc(OCCO)cc1)N1[C@H](c3ccccc3)[C@H](c3ccccc3)OC(=O)[C@H]1[C@@H]2C(=O)N1CCN(c2ncccn2)CC1` displayed a composite z-score of 1.32.

For `Cc1ccc(C(C)CC(O)C2C=CC3C(=O)N(C)C(=O)C3N2NC(=O)OC(C)(C)C)o1` (centres undefined), the composite z-score was 0.48.

In turn, `C=CC[C@@]1(C(=O)N(C)C)N=C(c2ccc(OCCCO)cc2)O[C@@H]1c1ccccc1N=[N+]=[N-]` had a composite z-score of 0.26.

`COCCOC(=O)N1C(=O)[C@@]2(c3cc(C#CCCO)ccc31)[C@H](C(=O)Nc1nc3ccccc3s1)[C@H]1C(=O)O[C@H](c3ccccc3)[C@H](c3ccccc3)N1[C@@H]2c1ccc(OCCO)cc1` displayed a composite z-score of 1.65.

`O=C(c1ccccc1)N1Cc2ccccc2[C@@H]2OC(c3ccc(OCCCO)cc3)=N[C@]2(Cc2ccccc2)C1=O` displayed a composite z-score of 1.02.

For `NCCCCCNC(=O)[C@@H]1C[C@@H]2C(=O)N[C@@H](Cc3ccccc3)C(=O)N2[C@@H]1c1cccc(OCCO)c1`, the composite z-score is 0.635.

`COc1ccc([C@H]2OC[C@@H]3CC4(CC=CC4)C(=O)N32)cc1` gave a composite z-score of 0.848.

`CN1C(=O)C2C=CC(C(O)Cc3ccccc3)N(Nc3ccccc3)C2C1=O` (centres undefined) displayed a composite z-score of -0.408.

For the compound `[N-]=[N+]=NCc1ccccc1[C@@H]1OC(c2ccc(OCCCO)cc2)=N[C@]1(Cc1ccccc1N=[N+]=[N-])C(=O)N1CCOCC1`, the composite z-score was 1.66.

`COc1ccc(CCNC(=O)[C@@]2(Sc3ccc(C)cc3)CC(=O)N(C3CCCCC3)[C@@H]2c2ccc(CO)cc2I)cc1` yielded a composite z-score of 0.535.
